The test system of assay [1] is Staphylococcus aureus. Conditions: Concentration 32 ug.mL-1;; ASSAY_TEST Inhibition of Bacterial Growth; detection method Absorption (OD600); MEDIA CAMHB; plate type 384well; NBS; CORNING #3640; time 18 hr.
In assay [2] the test system is Escherichia coli. The conditions noted are these: Concentration 32 ug.mL-1;; ASSAY_TEST Inhibition of Bacterial Growth; detection method Absorption (OD600); MEDIA CAMHB; plate type 384well; NBS; CORNING #3640; time 18 hr.

Data on 72 compounds can be found in ChEMBL document CHEMBL4513146, “CO-ADD screening of Karazin Kharkiv National University (Ukraine) compounds”.

Measured potencies and affinities stand elsewhere.

By Inhibition is commonly meant the drop in the measured response relative to a control, in per cent. On to `CCOC(=O)c1ccc(NC(=O)CSc2nnc3c4cc(-c5ccc(OC)cc5)nn4ccn23)cc1`, for which the Inhibition in assay [1] is listed as 10.14%; in assay [2] it was 2.37%.

With `O=c1n(Cc2cccc(C(F)(F)F)c2)nc2c(S(=O)(=O)N3CCCCCC3)cccn12`, the Inhibition in assay [1] is given as 5.28%; in assay [2], -7.6%.

In the case of `O=C(CSc1nnc2c(=O)n(Cc3ccc(F)cc3)ccn12)NCC1CCCO1` (centres undefined), the Inhibition in assay [1] is reported as 8.21%; in assay [2], -3.13%.

With `Cc1cccc(NC(=O)Cn2nc3ccc(-c4ccc(Cl)cc4)nn3c2=O)c1C`, the Inhibition in assay [1] is given as 5.25%; in assay [2] it was -5.96%.

Regarding `COc1ccc(NC(=O)Cn2nc3ccc(SC(C)C)nn3c2=O)cc1OC`, the Inhibition is on record as -2.31% in assay [1] and 0.47% in assay [2].

With `O=c1c2sccc2n2c(=O)n(Cc3c(F)cccc3Cl)nc2n1CCc1ccccc1`, the values for the Inhibition in assay [1] and in assay [2] were 3.01% and -6.52%, respectively.

For the compound `COc1ccc(N(Cc2cccc(F)c2)S(=O)(=O)c2ccc3nnc(C)n3c2)cc1`, the Inhibition in assay [1] is recorded as -0.61%; in assay [2], -14.24%.

Consider `COc1cccc(-c2noc(Cn3nc4ccc(-c5ccccc5)nn4c3=O)n2)c1OC`, for which the values for the Inhibition in assay [1] and in assay [2] were 13.66% and -2.67%, respectively.

On to `CCOc1ccc(-n2ccn3c(SCC#N)nnc3c2=O)cc1`, for which the Inhibition in assay [1] was determined as 8.92%; in assay [2], 2.37%.

Turning to `COc1ccc(NC(=O)Cn2c(=O)c3nnc(C)n3c3ccccc32)cc1Cl`, the Inhibition in assay [1] is 14.24%; in assay [2] it was 3.26%.

Consider `CCc1nnc2c(SCC(=O)Nc3ccc(C(C)=O)cc3)nc3ccccc3n12`, for which the Inhibition came to 4.71% in assay [1] and 4.62% in assay [2].

As for `O=C(Cn1nc2c(N3CCOCC3)nc3ccccc3n2c1=O)NCc1ccccc1Cl`, the figures for the Inhibition in assay [1] and in assay [2] were -2.26% and -4.63%, respectively.

For the compound `COc1cccc(-n2ccn3c(SCc4ccccc4Cl)nnc3c2=O)c1`, the Inhibition in assay [1] was 8.33%; in assay [2], -9.75%.

Turning to `Cc1ccc(NC(=O)Cn2nc3ccc(SC(C)(C)C)nn3c2=O)cc1Cl`, the Inhibition in assay [1] is recorded as 3.27%; in assay [2] it was -0.69%.

For `Cc1ccc(NC(=O)Cn2nc3ccc(SC(C)(C)C)nn3c2=O)c(C)c1`, the Inhibition in assay [1] is reported as 13%; in assay [2], -1.14%.

For the compound `COc1ccc(-c2cc3c4nnc(CCC(=O)NCc5cccs5)n4ccn3n2)cc1`, the results for the Inhibition in assay [1] and in assay [2] were 11.44% and 4.51%, respectively.

With `O=c1c2sccc2n2c(=O)n(Cc3c(F)cccc3Cl)nc2n1Cc1cccs1`, the figures for the Inhibition in assay [1] and in assay [2] were 6.51% and 0.39%, respectively.

`CCOC(=O)c1ccc(NC(=O)Cn2nc3ccc(-c4ccc(Cl)cc4)nn3c2=O)cc1`: the Inhibition is on record as 7.47% in assay [1] and -1.44% in assay [2].

On to `COc1ccccc1NC(=O)Cn1nc2c3cc(-c4ccc(C)c(C)c4)nn3ccn2c1=O`, for which the results for the Inhibition in assay [1] and in assay [2] were 6.99% and 2.41%, respectively.

As for `CCOc1ccc(-n2ccn3c(SCC(N)=O)nnc3c2=O)cc1`, the Inhibition in assay [1] is recorded as 8.32%; in assay [2], 3.76%.

Regarding `O=c1n(Cc2cccc(C(F)(F)F)c2)nc2c(S(=O)(=O)N3CCCCC3)cccn12`, the Inhibition in assay [1] was 4.93%; in assay [2], -3.78%.

On to `CC(C)(C)NC(=O)Cn1nc2n(Cc3cccs3)c(=O)c3sccc3n2c1=O`, for which the Inhibition was -26.19% in assay [1] and -5.05% in assay [2].

Take `Cc1cc(C)c(NC(=O)Cn2nc3ccc(Sc4cccc(F)c4)nn3c2=O)c(C)c1`: the Inhibition in assay [1] was 3.74%; in assay [2] it was -5.92%.

On to `CCOc1ccc(-n2ccn3c(SC(CC)C(=O)Nc4ccc(C(C)C)cc4)nnc3c2=O)cc1` (centres undefined), for which the Inhibition in assay [1] was 5.33%; in assay [2], -6.24%.

Consider `CC(C)CCn1c(=O)c2ccc(C(=O)NC3CCCCC3)cc2n2c(=O)n(CC#N)nc12`, for which the Inhibition in assay [1] is 5.76%; in assay [2] it was -7.09%.

For the compound `CSc1cccc(NC(=O)Cn2nc3c(N4CCCC4)nccn3c2=O)c1`, the Inhibition in assay [1] is listed as -20.72%; in assay [2], -10.95%.

Regarding `Cc1ccc(CNC(=O)CSc2nnc3c(=O)n(-c4ccccc4)ccn23)cc1`, the Inhibition in assay [1] worked out at 12.76%; in assay [2], 0.71%.

For the compound `Cc1ccc(-c2cc3c4nn(CC(=O)Nc5ccc(Br)cc5)c(=O)n4ccn3n2)cc1C`, the Inhibition was 0.82% in assay [1] and -8.3% in assay [2].

With `COc1ccc(NC(=O)Cn2nc3nc(N4CCCCCC4)ccn3c2=O)cc1Cl`, the Inhibition in assay [1] is -1.58%; in assay [2] it was -10.88%.

`Cc1cc2nn(CC(=O)Nc3cc(F)cc(F)c3)c(=O)n2c(Nc2ccccc2C)n1`: the Inhibition is 5.53% in assay [1] and -3.12% in assay [2].

In the case of `O=c1c2sccc2n2c(=O)n(Cc3ccc(F)cc3)nc2n1CCc1ccccc1`, the Inhibition in assay [1] is given as 10.13%; in assay [2], 2.04%.

As for `CCOc1ccc(NC(=O)Cn2nc3c(Oc4cccc(OC)c4)nccn3c2=O)cc1`, the Inhibition was 13.11% in assay [1] and 1.75% in assay [2].

As to `O=C(CCc1nnc2c(N3CCCCC3)nc3ccccc3n12)NCc1ccc2c(c1)OCO2`, the Inhibition in assay [1] came to 17.67%; in assay [2] it was 2.95%.

Regarding `Cc1ccccc1Oc1nc2ccccc2n2c(=O)n(CC(=O)Nc3cccc(C(F)(F)F)c3)nc12`, the Inhibition in assay [1] is reported as 7.78%; in assay [2], 2.27%.

With `COC(=O)c1ccc(NC(=O)Cn2nc3c(Oc4ccccc4C)nccn3c2=O)cc1`, the Inhibition in assay [1] is -13.52%; in assay [2], 1.22%.

With `Cc1cccc(Oc2nccn3c(=O)n(CC(=O)Nc4ccccc4C(F)(F)F)nc23)c1C`, the Inhibition in assay [1] is given as 14.33%; in assay [2] it was 3.1%.

`O=c1n(Cc2ccc3c(c2)OCO3)nc2c(S(=O)(=O)N3CCCCC3)cccn12`: the Inhibition is 10.75% in assay [1] and 1.46% in assay [2].

`O=C(CSc1nnc2c(=O)n(-c3ccc(F)c(F)c3)ccn12)c1ccccc1Cl`: the Inhibition in assay [1] is 3.6%; in assay [2], -5.26%.

Take `Cc1cc(C)c(NC(=O)CSc2nnc3ccc(C(=O)Nc4cccc(F)c4)cn23)c(C)c1`: the results for the Inhibition in assay [1] and in assay [2] were 12.67% and 2.09%, respectively.

For `Cc1ccc(-c2ccc3nn(Cc4c(F)cccc4Cl)c(=O)n3n2)cc1`, the Inhibition is 14.3% in assay [1] and -0.36% in assay [2].

Regarding `CC(C)c1nnc2c(=O)n(CC(=O)Nc3cc(Cl)ccc3Cl)c3ccccc3n12`, the figures for the Inhibition in assay [1] and in assay [2] were 3.75% and 5.3%, respectively.

Regarding `COc1ccc(NC(=O)Cn2nc3c4cc(-c5ccc(C)cc5)nn4ccn3c2=O)c(OC)c1`, the Inhibition in assay [1] was 1.08%; in assay [2], -1.29%.

For `O=C(CSc1nc2ccccc2n2c(-c3ccccc3)nnc12)Nc1ccc(Br)cc1`, the Inhibition in assay [1] is on record as 12.1%; in assay [2] it was -0.27%.

Take `CCCN(C)c1nccn2c(=O)n(CC(=O)Nc3cccc(C(F)(F)F)c3)nc12`: the Inhibition is 6.48% in assay [1] and 3.02% in assay [2].

In the case of `O=C(CCc1nnc2c(N3CCCCC3)nc3ccccc3n12)NCc1ccccc1F`, the Inhibition in assay [1] turned out to be 5.87%; in assay [2], 6.41%.

As for `Cc1ccc(NC(=O)Cn2nc3c4cc(-c5ccc(Cl)cc5)nn4ccn3c2=O)cc1F`, the values for the Inhibition in assay [1] and in assay [2] were 11.6% and 6.51%, respectively.

`CCCCOc1ccc(-c2cc3c4nnc(SCC(=O)NCc5ccc(C)cc5)n4ccn3n2)cc1`: the Inhibition in assay [1] is reported as 2.78%; in assay [2], -5.47%.

For `COc1cccc(-n2ccn3c(SCC(=O)c4cc(C)ccc4C)nnc3c2=O)c1`, the Inhibition in assay [1] is recorded as 11.66%; in assay [2], -1.7%.

Take `CCCn1c(=O)c2sccc2n2c(CCC(=O)NC(C)C34CC5CC(CC(C5)C3)C4)nnc12` (centres undefined): the values for the Inhibition in assay [1] and in assay [2] were -5.57% and -7.36%, respectively.

For the compound `Cc1ccc(Oc2nccn3c(=O)n(CC(=O)Nc4ccccc4C(F)(F)F)nc23)cc1`, the Inhibition is reported as 6.18% in assay [1] and 0.58% in assay [2].

Take `CCOc1ccc(NC(=O)Cn2nc3ccc(-c4ccccc4)nn3c2=O)cc1`: the Inhibition is listed as 5.36% in assay [1] and -5.9% in assay [2].

For `CCOC(=O)c1ccccc1NC(=O)Cn1nc2c(Sc3ccccc3)nccn2c1=O`, the values for the Inhibition in assay [1] and in assay [2] were 8.61% and -3.65%, respectively.

In the case of `O=c1c2nn(Cc3cccc(Cl)c3)c(=O)n2ccn1-c1ccccc1`, the Inhibition in assay [1] is reported as 0.94%; in assay [2], -5.32%.

On to `CCOc1ccccc1NC(=O)Cn1nc2c(Sc3cccc(C)c3)nccn2c1=O`, for which the values for the Inhibition in assay [1] and in assay [2] were 3.15% and -1.9%, respectively.

Turning to `O=C(CSc1nnc2c(=O)n(-c3ccccc3)ccn12)c1ccc(F)cc1`, the Inhibition in assay [1] is 16.24%; in assay [2] it was -2%.

`O=S(=O)(c1cccn2c(SCc3c(F)cccc3Cl)nnc12)N1CCCC1`: the Inhibition in assay [1] worked out at 5.67%; in assay [2], 0.4%.

Turning to `CCCCn1c(=O)c2sccc2n2c(CCC(=O)NC(C)C34CC5CC(CC(C5)C3)C4)nnc12` (centres undefined), the Inhibition stood at 9.01% in assay [1] and 0.33% in assay [2].

For `Cc1ccc(Sc2nccn3c(=O)n(CC(=O)Nc4ccc(C)c(Cl)c4)nc23)c(C)c1`, the Inhibition in assay [1] is 6.61%; in assay [2] it was -6.53%.

On to `COc1cccc(-n2ccn3c(SCc4cccc(Cl)c4)nnc3c2=O)c1`, for which the Inhibition is given as 12.15% in assay [1] and -0.34% in assay [2].

As to `O=C(Cn1nc2c(Oc3ccc(Cl)cc3)nccn2c1=O)Nc1ccc2c(c1)OCO2`, the Inhibition in assay [1] is 6.57%; in assay [2] it was -7%.

On to `Cc1ccc(-c2cc3c4nn(CC(=O)Nc5ccc(C)c(Cl)c5)c(=O)n4ccn3n2)cc1C`, for which the results for the Inhibition in assay [1] and in assay [2] were -5.06% and -1.24%, respectively.

Turning to `Cc1cccc(N(Cc2ccc(F)cc2)S(=O)(=O)c2cccn3c(C)nnc23)c1`, the Inhibition is on record as 15.38% in assay [1] and -0.37% in assay [2].

For `CC(C)c1nnc2c(SCC(=O)N3CCN(c4ccc(F)cc4)CC3)nc3ccccc3n12`, the Inhibition in assay [1] was 10.21%; in assay [2], -1.94%.

For the compound `CCCc1nnc2c(=O)n(CC(=O)Nc3cccc(C#N)c3)c3ccccc3n12`, the Inhibition in assay [1] is 1.38%; in assay [2] it was -7.78%.

Regarding `CC(C)CCn1c(=O)c2ccccc2n2c(=O)n(CC#N)nc12`, the Inhibition in assay [1] is listed as 16.96%; in assay [2], 1.73%.

Regarding `Cc1cc(NC(=O)Cn2nc3ccc(SC(C)(C)C)nn3c2=O)ccc1Br`, the Inhibition in assay [1] is on record as -0.85%; in assay [2], -5.34%.

Turning to `COc1ccc(N(Cc2cccc(C)c2)S(=O)(=O)c2ccc3nnc(C)n3c2)cc1`, the Inhibition was 2.37% in assay [1] and -2.14% in assay [2].

Regarding `CCCCOc1ccc(-c2cc3c4nnc(SCC(=O)NCc5ccccc5)n4ccn3n2)cc1`, the Inhibition is -2.73% in assay [1] and -6.82% in assay [2].

As to `CC(=O)c1ccc(NC(=O)Cn2nc3c(Sc4ccc(C)cc4C)nccn3c2=O)cc1`, the values for the Inhibition in assay [1] and in assay [2] were -12.01% and -21.11%, respectively.

With `CCc1cccc(C)c1NC(=O)Cn1nc2ccc(SCc3ccc(Cl)cc3)nn2c1=O`, the results for the Inhibition in assay [1] and in assay [2] were -4.43% and -10.21%, respectively.

On to `CCc1ccccc1Sc1nccn2c(=O)n(CC(=O)Nc3ccc(Br)cc3)nc12`, for which the Inhibition is recorded as -9.89% in assay [1] and 1.96% in assay [2].

Consider `Cc1nnc2c(S(=O)(=O)N(Cc3cc(F)cc(F)c3)c3cccc(F)c3)cccn12`, for which the Inhibition in assay [1] is on record as 8.19%; in assay [2] it was -6.31%.
